We go through nine compounds from PubChem BioAssay (NCI).

The structures appear in SMILES notation. About 83,000 compounds went through this panel and 20% of them were active in at least one assay; those are over-represented in the sample as a whole.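 How to read the values: 0–100, growth inhibition (40 = 60% inhibited); 0, no net growth; -100 to 0, cell death (-40 = 40% of starting cells died; -100 = all dead).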 Values without a mark were called inactive. Activity calls are given as the source filed them. The calls were made as follows: active = growth percent below 10; inactive = the rest.

What all share (test): NCI-60 one-dose screen, 48 h (100 = growth as untreated, 0 = no growth, -100 = all killed)
Conditions in all cases: 10 µM unless noted

The test system of assay [1] is RPMI-8226 leukemia.
In assay [2] the test system is OVCAR-8 ovarian.
Assay [3] has as its system OVCAR-5 ovarian.
Assay [4] relates to OVCAR-4 ovarian.
Assay [5] concerns SK-OV-3 ovarian.
In assay [6] the test system is IGROV1 ovarian.
For assay [7], the system named is OVCAR-3 ovarian.
The subject of assay [8] is HS 578T breast.
For assay [9], the system named is NCI/ADR-RES ovarian.
Assay [10] concerns T-47D breast.
Assay [11] concerns BT-549 breast.
Assay [12] deals with MDA-MB-435 melanoma.
Assay [13] concerns SW-620 colon.
Assay [14] relates to MCF7 breast.
Assay [15] deals with HCT-116 colon.
Assay [16] relates to HCC-2998 colon.
Assay [17] deals with KM12 colon.

`O=C(Nc1ccc(Oc2ccc(NC(=O)Nc3ccc([N+](=O)[O-])cc3)cc2)cc1)Nc1ccc([N+](=O)[O-])cc1`: the growth was -53.5% (active) in [1]; 10.1% in assay [2]; 6.63% (active) in assay [3]; 34.5% in assay [4]; 12.8% in assay [5]; -13.2% (active) in [6]. In addition, the growth in [7] is 8.26% (active); in assay [8], 23.3%; in assay [9], 8.82% (active); in assay [10], 1.54% (active); in assay [11], -21.5% (active); in [12], 5.67% (active). Also, the growth in [13] is 10.8%; in assay [14], -7.4% (active); in assay [15] it was -6.3% (active).
As to `CCC(CC)NCCCCCNc1cc(OC)cc2cccnc12`, the growth in assay [1] was 115%; in assay [2], 93.5%; in assay [3], 88.9%; in assay [4] it was 32.1%; in [5], 97.7%; in assay [6] it was 111%. Besides, the growth in assay [7] is 83.3%; in [8], 91.2%; in assay [9], 83.3%; in [10] it was 73.8%; in [11], 88%; in [12], 107%. Besides, the growth in assay [13] is 95.4%; in assay [14], 58.4%; in [15], 90.5%; in assay [16] it was 117%; in assay [17] it was 98.6%.
In the case of `Cc1ccc(C(=O)Nc2ccc(Cl)cc2C(=O)NCc2ccccc2)cc1`, the growth in assay [1] was 77.8%; in assay [2] it was 87.9%; in assay [3] it was 100%; in assay [4] it was 79.5%; in assay [5] it was 117%; in [6], 84.1%. Moreover, the growth in assay [7] is 91.6%; in assay [8], 89.7%; in assay [9], 72.5%; in [10] it was 94%; in [11] it was 103%; in assay [12] it was 2.07% (active). The growth in assay [13] was 58.9%; in [14], 53.9%; in assay [15] it was 89.9%; in assay [16] it was 86.9%; in [17], 60.5%.
Regarding `CCCCn1c(Cc2ccc(Cl)cc2)nc2cc(OC)c(OC)cc2c1=O`, the growth in assay [1] is 23.4%; in [2] it was 70.1%; in assay [3], 93.5%; in assay [4], 71.1%; in [5] it was 187%; in assay [6], 69.9%. Besides, the growth is 80.9% in assay [7]; 114% in assay [8]; 75.7% in assay [9]; 101% in assay [10]; 38% in assay [11]; 74.1% in assay [12]. Further, the growth in assay [13] was 95.6%; in assay [14] it was 86.5%; in assay [15], 52.5%; in assay [16], 75.8%.
For `CCC1=C(c2ccc(OC)cc2)C(C)(C)Oc2c1ccc(O)c2CN1CCCC1`, the growth in [1] was 0.544% (active); in assay [2] it was 58%; in assay [3], 68.3%; in assay [4], 60%; in assay [5] it was 73.9%; in assay [6], 51.4%. In addition, the growth is 54.7% in assay [7]; 59.3% in assay [8]; 39.1% in assay [9]; -41.2% (active) in [10]; 40.9% in assay [11]; 2.88% (active) in assay [12]. Besides, the growth in [13] is 3.45% (active); in assay [14], -73.1% (active); in [15], -21.4% (active); in assay [16] it was -89.7% (active).
`Oc1[nH]c2ccc(Cl)cc2c1/C=c1/ccc2c(c1)N=C(c1ccc(C(F)(F)F)cc1)N=2`: the growth was 69% in [1]; 67.6% in assay [2]; 76.2% in [3]; 59.5% in assay [4]; 84.4% in assay [5]; 76.8% in assay [6]. Besides, the growth in assay [7] is 32.3%; in [8] it was 74%; in assay [9], 62.7%; in assay [10] it was 60.5%; in assay [11] it was 88.4%; in [12], 42.7%. The growth in [13] is 84.3%; in [14], 27.6%; in [15], 50.1%; in [16], 61.5%; in [17], 45.4%.
As to `O=C1/C(=C/c2ccc([N+](=O)[O-])o2)Oc2ccc(Cl)cc21`, the growth in [1] is -11.3% (active); in assay [2], -14.9% (active); in assay [3] it was 46.1%; in [4], -48% (active); in assay [5] it was 85.6%; in [6], -53.6% (active). For the same compound, the growth was -74.5% (active) in assay [7]; 68.7% in assay [8]; 56.1% in [9]; -28.9% (active) in assay [10]; -53.4% (active) in assay [11]; -72.8% (active) in assay [12]. In addition, the growth in [13] was -78.7% (active); in [14], -24.6% (active); in assay [15] it was -26.6% (active).
`Nc1ccc(C2=Nc3cccc4cccc(c34)S2)cc1`: the growth in [1] was 81.8%; in [2] it was 93.6%; in assay [3], 73.2%; in assay [4], 85.3%; in assay [5], 103%; in assay [6], 67.5%. The growth was 87.9% in assay [7]; 92.2% in [8]; 107% in assay [9]; 8.57% (active) in assay [10]; 83.4% in [11]; 98.3% in assay [12]. For the same compound, the growth is 97.2% in assay [13], 45.2% in assay [14], 81.7% in assay [15] and 61.4% in assay [16].
On to `COc1cc(C(=O)/C=C/c2cccnc2Nc2ccccc2)cc(OC)c1OC`, for which the growth in assay [1] was -40.3% (active); in [2], -31.3% (active); in assay [3] it was -71.2% (active); in assay [4], -92.4% (active); in assay [5], -3.48% (active); in assay [6], -38.2% (active). In addition, the growth is -98.5% (active) in [7]; 24.2% in assay [8]; 13.4% in [9]; -39.8% (active) in assay [10]; -55.5% (active) in assay [11]; -23.3% (active) in assay [12]. In addition, the growth in assay [13] was -84% (active); in assay [14], -73% (active); in [15] it was -94.9% (active); in [16], -76.7% (active); in [17], -88.2% (active).
